In the library only some 4% were active in any assay of this set; here they are far more common.
EBV LMP1 NFkB – inhibitors of Epstein-Barr LMP1-induced NF-kappaB reporter. LMP1-induced NF-kappaB luciferase reporter cells, luminescence. inhibition, % at 12.5 µM. actives 0.69% (n = 350,000). AID 504558; in the data active means inhibition above about 41%; inconclusive means no clear call, values can overlap the other calls
Wnt bcat act – activators of Wnt/beta-catenin signaling | actives 1.2% (n = 300,000) | Wnt/beta-catenin reporter cell assay, activator, plate reader | activation, % at 9.35 µM; in the data active means activation above about 30%, passing the limit was not always enough; inconclusive means no clear call, values can overlap the other calls
MITF act – MITF TRPM1 promoter activation in melanoma cells. SK-MEL-5 TRPM1-promoter luciferase, 24 h; % of positive control, neutral wells = 0. activation, % at 12.5 µM. actives 0.75% (n = 300,000);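 active means mean activation of at least 80% with every replicate also reaching 80%; inconclusive means mean reaches 80% but some replicate falls short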
TRPM1 prom inh – MITF TRPM1 promoter inhibition in SK-MEL-5 cells | AID 488899 | inhibition, % at 12.5 µM | actives 0.83% (n = 330,000) | SK-MEL-5 TRPM1 promoter luciferase, 24 h;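 active means mean inhibition across replicates of 60% or more, whatever share of single replicates reaches that level; inconclusive means some that reach 60%, reason not given; inactive means mean inhibition across replicates below 60%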
esBAF inh – SWI/SNF esBAF complex inhibition | mouse ES cells, Bmi1-luciferase knock-in reporter, 24 h; 100% = twice the neutral-well signal | actives 2% (n = 350,000) | reporter increase, % at 12.5 µM | AID 602393; in the data active means activation above about 40%; inconclusive means no clear call, values can overlap the other calls;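 further: a rise in the Bmi1 reporter signal indicates esBAF inhibition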
C2C12 statin – suppressors of simvastatin-induced myotoxicity in C2C12 myotubes | ATP luminescence, 48 h; scaled: DMSO 0, geranylgeraniol control 100 | rescue of ATP level, % at 7.49 µM | actives 0.78% (n = 330,000);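 active means mean ATP rescue above about 67%, or every replicate alone reaching that limit, limit read from the data, passing the limit was not always enough; inconclusive means no clear call, values can overlap the other calls; inactive means mean under the limit and some replicate under it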;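 further: myotubes were challenged with 10 µM simvastatin during compound exposure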
Large screens that a line does not name were inactive.

CC(C)(C)OC(=O)NCC(=O)N1CCC(C(=O)O)CC1	none
CCOc1ccc(CCNC(=O)/C=C/c2ccco2)cc1OCC	Wnt bcat act 34.3
O=C(Nc1ccc2c(c1)nc1n2CCOC1)C1CCCCC1	esBAF inh 53.4 (no result: Wnt bcat act, MITF act)
O=C(NCCc1ccccc1)c1ccc(Cl)nc1	Wnt bcat act 39
Cc1cc(C)n2nc(SCC(=O)N3CCc4ccccc43)nc2n1	none (no result: esBAF inh, C2C12 statin)
Nn1c(SCC(=O)Nc2ccc(F)cc2F)nnc1-c1cccnc1	C2C12 statin 112 (no result: Wnt bcat act)
O=C(COC(=O)C1CC1)c1c[nH]c2ccccc12	esBAF inh 47.8 (no result: Wnt bcat act)
CN1CCN(CC(=O)N2c3ccc(S(=O)(=O)NCCNC(=O)OC(C)(C)C)cc3C(=O)Nc3cccnc32)CC1	none
CCC(=O)/C=C1/Sc2ccccc2N1CC	C2C12 statin 112
O=C(C[C@@H]1CC[C@H]2[C@@H](COC[C@H](O)CN2Cc2cccc(-c3ccncc3)c2)O1)N1CCOCC1	none (no result: EBV LMP1 NFkB, Wnt bcat act, MITF act, TRPM1 prom inh)
COc1ccc(CCC2(C)NC(=O)N(C(C)C(=O)N3c4ccccc4CC3C)C2=O)cc1 (configuration not stated)	none
N#C/C(=N\Nc1ccccc1F)C(=N)N1CCCCC1	MITF act 85.2 (no result: esBAF inh, C2C12 statin)
O=C(O)c1ccc2c(c1)C(=O)N(c1ccc(C(=O)OCC(=O)c3ccccc3)cc1)C2=O	Wnt bcat act 47.1, esBAF inh inconclusive (no result: MITF act)
COC(=O)C1=C(O)/C(=C\c2ccc(OCC(=O)Nc3ccccc3)cc2)N=C1C	C2C12 statin 104
Cc1ccsc1/C=N/Nc1cccc(C(=O)O)c1	EBV LMP1 NFkB 66, TRPM1 prom inh 96 (no result: esBAF inh, C2C12 statin)
Clc1ccc(C#Cc2cccnc2)cc1	MITF act 109, esBAF inh 67
CC=Cc1ccc2n(c1=O)C[C@H]1[C@H](CO)[C@@H](C(=O)NCC3CC3)[C@@H]2N1C(=O)CC (mixture of isomers)	none (no result: EBV LMP1 NFkB, Wnt bcat act, MITF act, TRPM1 prom inh)
O=C(Nc1ccc(C(=O)Oc2ccccc2)c(O)c1)c1ccco1	esBAF inh 57 (no result: Wnt bcat act)
O=C(Nc1ccccc1Cl)c1ccccc1	none (no result: esBAF inh, C2C12 statin)
CC(c1ccccc1)c1nnc(N)s1 (configuration not stated)	none (no result: MITF act, TRPM1 prom inh, esBAF inh, C2C12 statin)
Cc1ccc(NC(=O)c2cnccn2)c(Br)c1	esBAF inh 52
Cc1ccc(C(=O)NCC(=O)N(C)Cc2ccccc2C)s1	none (no result: MITF act, TRPM1 prom inh)
O=[N+]([O-])c1ccc(O)c(/C=N/Nc2nc3ccccc3[nH]2)c1	none (no result: esBAF inh, C2C12 statin)
COc1ccc2[nH]c(C)c(CCN3C(=O)C4CC=CCC4C3=O)c2c1 (configuration not stated)	none
O=C(Cn1ccn(-c2ccc(F)c(F)c2)c(=O)c1=O)NCCc1ccccc1	none
Cc1noc(C)c1S(=O)(=O)N(C)C[C@@H]1OCCCC[C@H](C)Oc2ccc(NC(=O)Nc3ccccc3)cc2C(=O)N([C@H](C)CO)C[C@H]1C	none (no result: EBV LMP1 NFkB, Wnt bcat act, MITF act, TRPM1 prom inh, C2C12 statin)
CCc1ccc(NC(=O)C(=O)c2ccccc2NC(C)=O)cc1	Wnt bcat act 42 (no result: MITF act, TRPM1 prom inh)
COc1ccc(C(=O)/C=C/C(=O)N(CC(=O)NC2CCCCC2)Cc2cccs2)c(O)c1	EBV LMP1 NFkB 59, TRPM1 prom inh 105 (no result: esBAF inh, C2C12 statin)
Cc1ccc(C(=O)Nc2cccc(C(=O)NC3CCCCC3)c2)cc1	none
COCC(=O)Nc1ccc2c(c1)C(=O)N(C)[C@@H]1CC[C@H](CC(=O)O)O[C@H]1CO2	none (no result: EBV LMP1 NFkB, Wnt bcat act, MITF act, TRPM1 prom inh)
Cc1ccc(CS(=O)(=O)CCC(=O)NCCN(C)Cc2ccccc2)cc1	none
Cc1ccc(S(=O)(=O)N2CCN(C(=O)CCCOc3cccc(C)c3)CC2)cc1	none
Cc1cc(OCCN2CCOCC2)ccc1C(C)C	none
CC(C)NC(=O)N(C)C[C@H]1Oc2ccc(NS(=O)(=O)c3cn(C)cn3)cc2C(=O)N([C@@H](C)CO)C[C@@H]1C	none (no result: EBV LMP1 NFkB, Wnt bcat act, MITF act, TRPM1 prom inh, C2C12 statin)
COc1ccc(OC)c(NC(=O)COC(=O)Cn2nnc(-c3ccccc3)n2)c1	none
O=S(=O)(c1ccc(NC(=S)Nc2ccc3c(c2)OCO3)cc1)N1CCOCC1	esBAF inh 45 (no result: Wnt bcat act)
COc1ccccc1Cc1c(-c2ccc(C)cc2)nc2ccc(Cl)cn12	esBAF inh 63 (no result: EBV LMP1 NFkB, MITF act, TRPM1 prom inh)
O=[N+]([O-])c1cc(S(=O)(=O)Nc2ccccc2)ccc1Nc1ccccc1	none
Oc1ccc2ccccc2c1/C=N/Nc1ccccc1	none (no result: Wnt bcat act, esBAF inh, C2C12 statin)
O=C(NNC(=S)Nc1ccc(Br)cc1)c1cccnc1	none (no result: esBAF inh, C2C12 statin)
CCOc1ccc(-c2nnc(SCC(=O)N3CCNC3=O)o2)cc1	Wnt bcat act 45.3
COc1ccc2c(c1)Sc1ccccc1N2	none (no result: esBAF inh, C2C12 statin)
O=C(COc1ccc(F)cc1)Nc1ccc2c(c1)OCCO2	Wnt bcat act 37.9 (no result: esBAF inh, C2C12 statin)
O=C(C[C@H]1CC[C@@H]2[C@H](COC[C@H](O)CN2Cc2ccc(Cl)cc2)O1)NCc1ccccc1Cl	none (no result: EBV LMP1 NFkB, Wnt bcat act, MITF act, TRPM1 prom inh)
O=[N+]([O-])c1ccc(C(=S)N2CCCC2)cc1	Wnt bcat act 37
CCC(C)(C)c1ccc(Oc2ccc(N)cc2)cc1	EBV LMP1 NFkB 51, TRPM1 prom inh 98
O=C(NC1CCCCC1)C(=S)NCc1ccccc1	esBAF inh 50.4
c1ccc(-c2ccccc2OCCCN2CCOCC2)cc1	none (no result: esBAF inh, C2C12 statin)
COc1ccc(CNC(=O)c2ccc(Cl)c(S(=O)(=O)N3CCCCCC3)c2)cc1	none (no result: MITF act, TRPM1 prom inh)
CCC(=O)Nc1cccc(-c2nc3ccccc3o2)c1	esBAF inh 60
Cc1ccc(S(=O)(=O)Nc2cccc(-c3ccc(N4CCCCCC4)nn3)c2)c(C)c1	esBAF inh 70.3
CCOC(=O)C1CCCN(C(=O)c2[nH]c(C(F)(F)F)nc2-c2ccccc2)C1 (configuration not stated)	none (no result: EBV LMP1 NFkB, MITF act, TRPM1 prom inh)
N#Cc1ccccc1N=C1CCCN1Cc1ccccc1	none (no result: Wnt bcat act)
Cc1csc2c(N3CCCCC3)ncnc12	none (no result: esBAF inh, C2C12 statin)
O=C(O)c1cc(=O)c2ccccc2o1	none
N#CC(c1ccc(Cl)cc1)c1ccc(Cl)nn1 (configuration not stated)	C2C12 statin 106 (no result: Wnt bcat act)
COc1cc(O)c(C(=O)CC(=O)c2ccncc2)c(OC)c1	none
C[C@@H]1CN([C@H](C)CO)C(=O)c2cc(NS(=O)(=O)c3ccccc3)ccc2O[C@H]1CN(C)Cc1ccccc1	none (no result: EBV LMP1 NFkB, Wnt bcat act, MITF act, TRPM1 prom inh)
Cc1noc(C)c1COc1ccc(C(=O)NNC(=O)c2ccccc2)cc1	none
CCC(=O)Nc1ccc(C(=O)Cn2ncc(Cl)c(Cl)c2=O)cc1	TRPM1 prom inh inconclusive
C[C@H]1CN([C@@H](C)CO)C(=O)Cc2cc(NC(=O)C3CC3)ccc2O[C@@H]1CN(C)Cc1ccc(C(F)(F)F)cc1	none (no result: EBV LMP1 NFkB, Wnt bcat act, MITF act, TRPM1 prom inh)
COc1cccc(/C=N/Nc2nc3ccccc3[nH]2)c1O	EBV LMP1 NFkB 83, esBAF inh 62
CC1(C)CC(=O)C2=C(C1)Nc1ccccc1NC2c1ccc2c(c1)OCO2 (configuration not stated)	Wnt bcat act 44 (no result: MITF act)
CC1CCCCN1S(=O)(=O)c1ccc(C(=O)Nc2ccccc2-c2nc3ccccc3s2)cc1 (configuration not stated)	none
COc1ccc(S(N)(=O)=O)cc1C(=O)NCCCN1CCN(c2cccc(Cl)c2)CC1	none (no result: Wnt bcat act)
Cc1ccc(N=Cc2cccc(O)c2O)c(C)c1	none (no result: MITF act)
CCC(C)(C)c1ccc(Oc2cccc(C(=O)O)c2)cc1	esBAF inh inconclusive

Compound activity from PubChem BioAssay.
